Bioassay records: PubChem BioAssay, National Center for Advancing Translational Sciences (NCATS)
VDR inhibitor: vitamin D3 receptor (human) inhibition | AID 504847 | VDR-SRC2-3 peptide fluorescence polarization, 2 h | Potency, µM, usual class: inhibitors | P11473 | 400,000 tested, 0.93% active
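VDR–SRC2-3 interaction, FP format. Cmpds 23 nl via pintool, brief spin, 2 h ambient incubation.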
PLK1 PBD inh: inhibitors of human PLK1 polo-box domain binding | P53350 | 360,000 tested, 2.8% active | Plk1 PBD binding of FITC phosphopeptide, fluorescence polarization | Potency, µM, hits mostly inhibitors; note: series mostly up to about 57 µM; nearly all actives have a fitted effect of over 65% in size
MBNL1-CUG inh: blocks human MBNL1 binding to CUG repeat RNA. 280,000 tested, 0.036% active. AID 2675. Q9NR56. Potency, µM (series often up to 57.5 µM), usual class: inhibitors. TR-FRET MBNL1-His/biotin-(CUG)12 binding, 665/545 ratio; active = well fitted inhibition curve with a large enough effect in the signal ratio, with a control signal flat, not every such curve was filed as active; inconclusive = small, poorly fitted or top-dose-only effect, or effect the other way, or a change in a side signal; inactive = no such curve, though single readings can be large or run the other way; the % refers to the signal ratio
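TR-FRET between His-tagged MBNL1 and biotin-(CUG)12 RNA, detected with Tb anti-His antibody (0.055 ng/ul) and streptavidin-XL665 (5 nM), 60 min at room temperature. Compounds titrated 92 nM to 58 uM; 665/545 nm ratio normalized to buffer and complex controls.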
hERG WT inh: blocks the wildtype human KCNH2 potassium channel. U2OS, BacMam KCNH2, thallium flux FluxOr; stronger effect = lower value. activity change, % at 1.84 µM. 340,000 tested, 0.37% active. AID 720551;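 active = maximum activity change below -70%; inconclusive = maximum activity change between -70% and -50%; inactive = maximum activity change above -50%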
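U2OS cells transduced with wild-type KCNH2 virus are loaded with FluxOr dye for 45 min, and thallium flux is measured in kinetic reads before and after stimulation buffer. Rate constants are normalized to DMSO controls.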
KCNH2 3.1 block: blocks the human KCNH2 3.1 channel isoform; U2OS KCNH2 3.1, thallium flux FluxOr; stronger effect = lower value; 340,000 tested, 0.95% active; activity change, % (tested at about 1.8 µM); AID 720553;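 active = maximum activity change below -70%; inconclusive = maximum activity change from -70% to -50%; inactive = maximum activity change above -50%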;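 note: thallium influx rate constant from kinetic fluorescence after stimulation buffer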
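We transduce U2OS cells with the mutant 3.1 virus, culture them overnight, load FluxOr with Red40 quencher for 45 min, then add stimulation buffer and read kinetically for 2 min to derive a normalized rate constant.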
CBFb-RUNX1 inh: CBF-beta/RUNX1 interaction disruption. Q01196+Q13951. AlphaScreen CBFb-His/RUNX1-biotin binding, biochemical. Potency, µM (titrated, usually from 59.8 µM), most hits filed as inhibitors. 230,000 tested, under 10 active. AID 1477
Target sequence (Q01196 whole entry, looked up): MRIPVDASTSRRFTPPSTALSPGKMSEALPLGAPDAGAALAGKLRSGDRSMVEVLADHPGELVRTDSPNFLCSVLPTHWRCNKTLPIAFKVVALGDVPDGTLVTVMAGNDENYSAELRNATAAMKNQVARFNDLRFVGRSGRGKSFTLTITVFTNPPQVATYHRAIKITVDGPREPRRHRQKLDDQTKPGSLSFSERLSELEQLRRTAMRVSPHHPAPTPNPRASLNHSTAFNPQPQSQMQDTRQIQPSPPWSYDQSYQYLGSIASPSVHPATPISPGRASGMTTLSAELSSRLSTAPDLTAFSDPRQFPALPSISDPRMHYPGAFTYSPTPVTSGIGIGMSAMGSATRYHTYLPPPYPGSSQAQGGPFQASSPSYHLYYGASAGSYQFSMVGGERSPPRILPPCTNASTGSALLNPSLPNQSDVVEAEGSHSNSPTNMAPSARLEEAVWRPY
Target sequence (Q13951 whole entry, looked up): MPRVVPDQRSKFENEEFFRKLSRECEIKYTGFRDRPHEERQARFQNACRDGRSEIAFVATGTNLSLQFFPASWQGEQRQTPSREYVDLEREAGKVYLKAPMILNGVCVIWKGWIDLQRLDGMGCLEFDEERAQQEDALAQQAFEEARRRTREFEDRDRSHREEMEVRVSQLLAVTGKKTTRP
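Room-temperature protein-protein interaction test with 30 nM each of His-tagged CBF-beta and biotinylated RUNX1, 15 min with compound, then 90 min with nickel plus streptavidin beads. Signal read in AlphaScreen mode.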
A number is an active result; i = inactive; ? = inconclusive; nt = no result given. Only some compounds are listed: those with a hit (about 3.8% of all), similar ones and a draw of the others. Unless noted, calls come from the whole dose curve; as a rule, active = well fitted curve in the direction sought with a large enough effect; inconclusive = small, poorly fitted or top-dose-only effect, or another doubt; inactive = no such curve, though single readings can be large; an effect the other way counts as inactive or inconclusive.

SMILES | VDR inhibitor | PLK1 PBD inh | MBNL1-CUG inh | hERG WT inh | KCNH2 3.1 block | CBFb-RUNX1 inh
O=C(O)c1cc(S(=O)(=O)Nc2ccc3oc(=O)sc3c2)ccc1O | 79µM | 6.7µM | i | i | i | i
CC(C)CN(CCCNC(=O)CC1Oc2ccccc2NC1=O)CC(C)C (stereo unspecified) | i | i | i | i | i | i
COc1ccc(CC2(CO)CCN(C(C)COc3ccccc3)CC2)cc1 (stereo unspecified) | i | i | i | i | -94 | i
O=S(=O)(c1ccc(Br)cc1)c1nc(-c2ccco2)oc1SCc1ccccc1Cl | i | nt | nt | nt | nt | nt
C/C(=N\O)C(=O)NCC1CCNCC1 | i | 26.7µM | i | i | i | i
COCCN(C(=S)Nc1c(C)cc(C)cc1C)C(C)c1cccnc1 (stereo unspecified) | 45µM | 6µM | nt | i | i | i
Cc1cc(NC(=O)CCC(=O)N(C(C(=O)NC(C)(C)C)c2ccccc2Cl)C(C)(C)C)no1 (stereo unspecified) | i | i | i | i | -165 | nt
O=[N+]([O-])c1ccc(N/N=C/c2cccc(O)c2O)c(S(=O)(=O)N2CCOCC2)c1 | i | i | ? | i | i | i
COc1ccc(N2CC(NC(=O)COc3cccc(C)c3)CC2=O)cc1OC (stereo unspecified) | i | nt | nt | nt | nt | nt
COc1cc(C(=O)N(C)CC2CCN(CCc3cccc(C(F)(F)F)c3)CC2)ccc1C | i | i | i | i | -71.9 | nt
Cc1ccc(-c2nc(-c3cc4c([nH]c3=O)CC(C)(C)CC4=O)sc2C)cc1 | i | nt | nt | nt | nt | nt
COc1ccccc1N(C(=O)CCl)c1cn(C(C)=O)c2ccccc12 | i | i | i | i | i | i
O=c1c(=O)n(-c2ccc(F)c(F)c2)ccn1Cc1ccc(F)cc1Cl | i | nt | nt | nt | nt | nt
COc1ccc(CN2CCNC(=O)C2CC(=O)NC2CCCC2)c(C)c1C (stereo unspecified) | ? | 9.47µM | i | i | i | nt
COc1ccccc1NC(=O)CN1C(=O)COc2ccc(S(=O)(=O)N3CCCCCC3)cc21 | i | 29.9µM | i | i | ? | nt
CC(C)C[C@H](NC(=O)[C@H](CCCCN)NC(=O)CNC(=O)[C@H](CC(C)C)NC(=O)[C@@H](N)C(C)C)C(=O)N[C@@H](CO)C(=O)N[C@@H](CCC(N)=O)C(=O)N[C@@H](CCC(=O)O)C(=O)N[C@@H](CC(C)C)C(=O)N[C@@H](Cc1cnc[nH]1)C(=O)N[C@@H](CCCCN)C(=O)N[C@@H](CC(C)C)C(=O)N[C@@H](CCC(N)=O)C(=O)N[C@H](C(=O)N[C@@H](Cc1ccc(O)cc1)C(=O)N1CCC[C@H]1C(=O)N[C@@H](CCCNC(=N)N)C(=O)N[C@H](C(=O)N[C@@H](CC(N)=O)C(=O)N[C@H](C(=O)NCC(=O)N[C@@H](CO)C(=O)NCC(=O)N[C@H](C(=O)N1CCC[C@H]1C(N)=O)[C@@H](C)O)[C@@H](C)O)[C@@H](C)O)[C@@H](C)O | i | nt | nt | nt | nt | i
CCn1cc(C(=O)N2CCN(c3cccc(Cl)c3)CC2)c(=O)c2cc(S(=O)(=O)N3CCCCC3)ccc21 | i | nt | nt | nt | nt | nt
O=C(Oc1ccc[nH]c1=O)c1ccc(F)cc1 | nt | i | nt | i | i | nt
CCOC(=O)c1c(C)oc2ncnc(Nc3ccc(OC)cc3OC)c12 | i | nt | nt | nt | nt | nt
COc1ccc(N2CCN(C(=O)CCNS(=O)(=O)c3ccccc3)CC2)cc1 | ? | 9.5µM | i | i | i | i
Cc1cc(O)c(C(=O)/C=C/c2cccc([N+](=O)[O-])c2)c(=O)o1 | i | ? | ? | i | i | i
Cc1ccc(SC[C@H](CC(C)C)N2CCN(CCc3ccccc3)CCC2=O)cc1 | i | i | i | nt | nt | i
CC1=NOC(=O)/C1=C\c1ccc2c(c1)OCO2 | 89.1µM | 2.38µM | i | i | i | i
Cc1ccc(NC(=O)NCC2CCN(Cc3cc(C)ccc3Cl)CC2)c(C)c1 | i | i | i | -151 | i | i
CCOC(=O)c1c(NC(=O)CCc2ccc(CC)o2)sc(C)c1C | i | 26.7µM | i | i | i | i
SMILES | VDR inhibitor | PLK1 PBD inh | MBNL1-CUG inh | hERG WT inh | KCNH2 3.1 block | CBFb-RUNX1 inh
Cc1cccc(C(=O)O)c1NC(=O)c1ccc(F)cc1 | i | i | i | -194 | i | i
COc1cc2oc3ccccc3c2cc1N(CC(=O)N(C)C)S(=O)(=O)c1ccccc1 | i | i | i | i | -84 | i
O=c1[nH]c(=S)c2ncn(-c3ccccc3)c2[nH]1 | ? | 27µM | nt | i | i | i
Cc1ccc(NC(=O)CCc2ccc(S(=O)(=O)NC3CCCCC3)cc2)cc1 | i | i | i | i | i | i
CC(=O)c1cccc(NC(=O)CSc2nc(=O)n(Cc3ccco3)c3c2CCC3)c1 | i | nt | nt | nt | nt | nt
O=C(CSC(=O)c1ccccc1)Nc1ccccc1F | 79.4µM | 3.36µM | nt | i | i | nt
CCOC(=O)C(C#N)C(c1cccnc1)c1c(C)[nH][nH]c1=O (stereo unspecified) | i | ? | i | i | i | i
O=S(=O)(NCCN1CCOCC1)c1ccc(F)c(Cl)c1 | ? | 3.4µM | i | i | i | nt
Cc1ccccc1S(=O)(=O)N1[C@@H](c2ccc(Br)cc2)C(C(=O)O)=CC[C@H]1c1ccc(Cl)cc1 | ? | 21µM | nt | i | i | nt
Oc1ccc2ccccc2c1CN1CCN(C/C=C/c2ccccc2)CC1 | ? | i | i | i | -79.8 | nt
Cc1ccc(C)c(N2CCN(S(=O)(=O)c3ccc4c(c3)CCN4C(=O)CCC(=O)O)CC2)c1 | i | i | i | i | i | i
NC(=O)c1sc(=S)n2c1[nH]c(=O)c1sccc12 | i | i | i | i | i | i
CC(=O)c1cccc(NC(=O)N2CCCC2C(=O)Nc2cccc(C)c2)c1 (stereo unspecified) | i | i | i | i | i | i
CCOCCc1nnc(NC(=O)c2cccc(F)c2)s1 | i | 26.7µM | i | i | i | i
CCOc1cccc(C=NNc2ccc(S(=O)(=O)Nc3ccccc3C(=O)O)cc2[N+](=O)[O-])c1O | i | ? | nt | i | i | nt
Cc1ccc(S(=O)(=O)c2cnc(SCC(=O)Nc3cccc(Cl)c3)nc2N)cc1C | i | nt | nt | nt | nt | nt
COc1ccc(/C=C/C(=O)OCC(=O)Nc2cc3oc4ccccc4c3cc2OC)cc1 | nt | nt | i | nt | nt | i
C/C=C\C=C\C(=O)N1CC2(CC(c3cccc(NC(=O)COc4ccc(Cl)cc4)c3)=NO2)C[C@H]1C(N)=O (stereo partly specified) | 89.1µM | i | i | i | ? | i
Cc1cc(N2C(=O)C=CC2=O)c([N+](=O)[O-])cc1C | 32µM | 6µM | i | i | nt | i
O=C(O)c1cccc2cccc(-c3c4ccc(=O)c(O)c-4oc4c(O)c(O)ccc34)c12 | ? | 4.7µM | nt | i | i | nt
CCOc1ccc(S(=O)(=O)NCCC(=O)N2CCN(c3ccc(OC)cc3)CC2)cc1 | i | 21µM | i | i | i | i
Cc1cccc(-c2nc3ccccc3c(=O)n2N)c1 | i | ? | i | i | i | nt
OCCN1CCN(C(=S)c2ccc(Cl)c(Cl)c2)CC1 | 22µM | 4.7µM | i | i | i | i
O=S(=O)(CCN1CCCCC1)Oc1ccc(Cl)cc1Cl | i | 12µM | i | i | i | i
COc1ccc(NC(=S)Nc2ccc3nc(C)c(C)nc3c2)cc1 | i | i | i | i | i | i
O=C(O)c1ccc(NC(=S)NC(=O)C(c2ccccc2)c2ccccc2)cc1 | i | i | i | i | i | nt
CC1(c2ccc([N+](=O)[O-])cc2)Nc2ccccc2S1 (stereo unspecified) | ? | 6.7µM | ? | i | i | nt
Cc1cc(NC(=O)Cn2nc(C(=O)O)c3ccccc3c2=O)c([N+](=O)[O-])cc1C | i | i | i | i | i | nt
CCOC(=O)c1c(NC(=O)Cc2coc3cc(C)cc(C)c23)sc2c1CCC2 | i | nt | nt | nt | nt | nt
